Data published in PubChem BioAssay (Tox21).
Inconclusive results are not listed. Activity calls are given as the source filed them. Unless noted, calls come from the whole dose curve; as a rule, active = well fitted curve in the direction sought with a large enough effect in the repeat runs; inconclusive = weak or mixed curves; inactive = no such curve, though single readings can be large; an effect the other way counts as inactive or inconclusive.

Assays:
[1] = target: Estrogen receptor (Homo sapiens) (UniProt P03372); experiment: qHTS assay to identify small molecule agonists of the estrogen receptor alpha (ER-alpha) signaling pathway in the presence of an antagonist (AID 1259383; calls by dose curve; note: top concentration of the series differs between compounds; nearly all actives have a fitted effect of over 15% in size)
Method in brief: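 Quantitative HTS confirmation: compounds titrated at 15 concentrations onto estrogen-deprived VM7Luc4E2 cells carrying a four-ERE luciferase construct, with ICI-182,780 present at 10.0nM final. Signal is luminescence after 22hr exposure.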

[2] = qHTS assay to identify small molecule agonists or antagonists of the thyroid stimulating hormone receptor (TSHR) signaling pathway - wild type cell line counter screen (AID 1259384; calls by dose curve)
Method in brief: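 Wild-type HEK293 cells were plated 18 h at 37 C/5% CO2, pin-dosed with compound plus Ro20-1724 medium, held 30 min at room temperature, then given cAMP-d2 and anti-cAMP-cryptate; fluorescence was read after 1 h. Fifteen concentrations, triplicate.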

[3] = target: Thyrotropin receptor (Homo sapiens) (UniProt P16473); experiment: qHTS assay to identify small molecule antagonists of the thyroid stimulating hormone receptor (TSHR) signaling pathway (AID 1259385; calls by dose curve; note: nearly all actives have a fitted effect of over 20% in size)
Method in brief: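 TSHR-HEK293 cells were plated and held 18 h at 37C/5% CO2, then given compound plus Ro20-1724 and stimulated with TSH at 1.5 ng/mL final. After 30 min at room temperature, cAMP was detected with cAMP-d2/anti-cAMP-cryptate (1 h) by fluorescence.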

[4] = qHTS assay to identify small molecule agonists of the estrogen receptor alpha (ER-alpha) signaling pathway in the presence of an antagonist - cell viability counter screen (AID 1259386);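 note: series mostly up to about 92 µM; cells exposed to compounds for 22 h at 37 °C before the viability read; nearly all actives have a fitted effect of over 30% in size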
Method in brief: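 The test measures whether compounds kill ER-alpha reporter cells (VM7Luc4E2) under antagonist co-treatment (ICI-182,780, 10.0nM). Fluorescence from CellTiter-Fluor is read after a 22hr exposure.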

[5] = target: Progesterone receptor (Homo sapiens) (UniProt P06401); experiment: qHTS assay to identify small molecule agonists of the progesterone receptor (PR) signaling pathway (AID 1346784; calls by dose curve; note: nearly all actives have a fitted effect of over 30% in size)
Method in brief: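 Cells (PR-UAS-bla HEK 293T, GripTite) were plated in assay medium containing 2% charcoal-stripped FBS and incubated 6 hr. Test compounds in DMSO were added for 16 hr at 37C. FRET substrate was then loaded for 2 hr at room temperature before fluorescence reading.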

[6] = target: Progesterone receptor (Homo sapiens) (UniProt P06401); experiment: qHTS assay to identify small molecule antagonists of the progesterone receptor (PR) signaling pathway (AID 1346795; active = well fitted inhibition curve with a large enough effect in the signal ratio in the repeat runs, not every such curve was filed as active; the % refers to the signal ratio)
Method in brief: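 Antagonist mode: compounds tested against 1 nM (final) promegestone stimulation in HEK293T cells expressing PR-UAS-bla reporter, 16 hr at 37C, 5% CO2; beta-lactamase activity detected via B/G FRET substrate after 2 hr at room temperature.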

[7] = qHTS assay to identify small molecule antagonists of the progesterone receptor (PR) signaling pathway - cell viability counter screen (AID 1346798); note: series mostly up to about 92 µM; nearly all actives have a fitted effect of over 50% in size
Method in brief: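 Counter screen for cytotoxicity: viability of PR-UAS-bla HEK293T cells was measured with CellTiter-Glo luminescence following 16 hr compound exposure in the presence of R5020.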

[8] = qHTS assay to identify small molecule agonists of the progesterone receptor (PR) signaling pathway - cell viability counter screen (AID 1346799; calls by dose curve; note: nearly all actives have a fitted effect of over 45% in size)
Method in brief: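 Cells (PR-UAS-bla HEK293T) are plated at 3,000/well in 2% charcoal-stripped FBS medium, rested 6 hr, dosed and incubated 16 hr at 37C. CellTiter-Glo is then added and luminescence measured after 30 min at room temperature.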

[9] = qHTS assay to identify small molecule agonists of the TGF-beta/Smad signaling pathway - cell viability counter screen (AID 1346829); note: top concentration of the series differs between compounds; nearly all actives have a fitted effect of over 45% in size
Method in brief: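 CellTiter-Glo luminescence readout; SBE-bla HEK 293T cells, overnight plating, compound 5 hr at 37 C/5% CO2, then bla substrate 2 hr RT, then CellTiter-Glo 30 min RT.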

[10] = qHTS assay to identify small molecule agonists of the TGF-beta/Smad signaling pathway (AID 1346859; active = well fitted activation curve with a large enough effect in the signal ratio in the repeat runs, not every such curve was filed as active; the % refers to the signal ratio; note: series mostly up to about 77 µM)
Method in brief: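 Reporter line: HEK 293T with stably integrated SBE-controlled beta-lactamase. Compound exposure lasts 5 hr at 37 C and 5% CO2; substrate loading follows for 2 hr at room temperature, with emission read at 460 and 530 nm.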

[11] = target: Thyrotropin-releasing hormone receptor (Homo sapiens) (UniProt P34981); experiment: qHTS assay to identify small molecule antagonists of the thyrotropin-releasing hormone receptor (TRHR) signaling pathway (AID 1346877; active = well fitted inhibition curve with a large enough effect in the repeat runs, not every such curve was filed as active; note: series mostly up to about 51 µM)
Method in brief: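 Overnight-plated (18 h, 37 °C) HEK293 cells expressing TRHR were dye-loaded 2 h, treated with compound, then stimulated with TRH at 1 nM final. Fluorescence intensity was captured every second for 3 min.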

[12] = target: Thyrotropin-releasing hormone receptor (Homo sapiens) (UniProt P34981); experiment: qHTS assay to identify small molecule agonists of the thyrotropin-releasing hormone receptor (TRHR) signaling pathway (AID 1346891; calls by dose curve;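 note: HEK293 cells expressing TRHR with calcium dye readout; series mostly up to about 58 µM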)
Method in brief: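 Cells: TRHR-Hek293, seeded and incubated 18 h. Dye loading: 2 h at 37 °C. Compound added from DMSO stock by pin tool. Read-out: kinetic calcium fluorescence over 3 min.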

[13] = Human pregnane X receptor (PXR) small molecule agonists, qHTS cell viability counter screen (AID 1346977); note: nearly all actives have a fitted effect of over 50% in size
Method in brief: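 Cytotoxicity counter screen run in the same wells as the PXR luciferase assay, using PXR-Luc HepG2 cells in charcoal-stripped serum medium. Viability: CellTiter-Fluor fluorescence after 24hr compound treatment.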

[14] = Caspase-3/7 induction in HepG2 cells by small molecules, qHTS assay (AID 1346978); note: nearly all actives have a fitted effect of over 15% in size
Method in brief: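 Wild-type HepG2 cells (2,000/well) were settled 5 h at 37 C, 5% CO2, then exposed to compounds in DMSO for 17 h. Caspase-3/7 activity was read by luminescence 30 min after adding Caspase-Glo 3/7 reagent at room temperature.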

[15] = Caspase-3/7 induction in CHO-K1 cells by small molecules, qHTS cell viability counter screen (AID 1346979); note: nearly all actives have a fitted effect of over 35% in size
Method in brief: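 Cytotoxicity counter screen run in parallel with the caspase-3/7 assay: CHO-K1 cells, 16hr compound treatment at 37C, then CellTiter-Fluor for 1hr before fluorescence reading.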

[16] = Caspase-3/7 induction in CHO-K1 cells by small molecules, qHTS assay (AID 1346980); note: nearly all actives have a fitted effect of over 15% in size
Method in brief: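 Wild-type cells were seeded at 1,500 per well and settled 5 hr at 37 C, 5% CO2, then exposed to DMSO-dissolved compounds for 17 hr. Caspase-Glo 3/7 reagent was added, and luminescence was read after 30min at room temperature.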

[17] = Caspase-3/7 induction in HepG2 cells by small molecules, qHTS cell viability counter screen (AID 1346981); note: series mostly up to about 92 µM; nearly all actives have a fitted effect of over 30% in size
Method in brief: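 Treatment of HepG2 cells with DMSO-delivered compounds ran 16 hr at 37 C following a 5-hr pre-incubation of 2,000 cells/well. CellTiter-Fluor fluorescence, read after 1 hr, served as the viability measure in a qHTS format.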

[18] = target: Nuclear receptor subfamily 1 group I member 2 (Homo sapiens) (UniProt O75469); experiment: Human pregnane X receptor (PXR) small molecule agonists, qHTS assay (AID 1346982); note: nearly all actives have a fitted effect of over 35% in size; note: potency is the fitted concentration of half-maximal effect
Method in brief: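 Stable HepG2 line reporting PXR-mediated CYP3A4 expression via luciferase. Treatment: 24 hr with compounds in DMSO at 37 C. Detection: ONE-Glo luminescence.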

[19] = qHTS assay to identify small molecule antagonists of the TGF-beta/Smad signaling pathway - cell viability counter screen (AID 1346824); note: nearly all actives have a fitted effect of over 50% in size
Method in brief: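 SBE-bla HEK 293T cells were plated overnight at 37 C, then given compounds in DMSO plus TGF-beta1 (added as 0.25 ng/mL solution) for 5 hr. After the bla read, CellTiter-Glo was added to the same wells and luminescence read after 30 min at room temperature.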
% is set by controls: 0 for no effect and ±100 for the full control effect.

Nuclear receptor subfamily 1 group I member 2 (Homo sapiens), sequence (O75469 whole entry, looked up): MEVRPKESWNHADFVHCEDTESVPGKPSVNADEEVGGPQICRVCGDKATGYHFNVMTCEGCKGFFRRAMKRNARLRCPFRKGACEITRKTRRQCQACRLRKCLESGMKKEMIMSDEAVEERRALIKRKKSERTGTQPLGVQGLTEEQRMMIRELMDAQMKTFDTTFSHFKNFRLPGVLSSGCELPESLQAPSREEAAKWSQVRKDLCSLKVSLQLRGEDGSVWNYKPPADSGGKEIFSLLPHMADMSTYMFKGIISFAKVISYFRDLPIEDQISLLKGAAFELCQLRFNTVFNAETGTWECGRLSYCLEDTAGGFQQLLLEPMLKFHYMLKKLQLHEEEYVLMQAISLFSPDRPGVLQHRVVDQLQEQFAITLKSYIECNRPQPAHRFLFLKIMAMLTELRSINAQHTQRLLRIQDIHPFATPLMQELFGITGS
Thyrotropin-releasing hormone receptor (Homo sapiens), sequence (P34981 whole entry, looked up): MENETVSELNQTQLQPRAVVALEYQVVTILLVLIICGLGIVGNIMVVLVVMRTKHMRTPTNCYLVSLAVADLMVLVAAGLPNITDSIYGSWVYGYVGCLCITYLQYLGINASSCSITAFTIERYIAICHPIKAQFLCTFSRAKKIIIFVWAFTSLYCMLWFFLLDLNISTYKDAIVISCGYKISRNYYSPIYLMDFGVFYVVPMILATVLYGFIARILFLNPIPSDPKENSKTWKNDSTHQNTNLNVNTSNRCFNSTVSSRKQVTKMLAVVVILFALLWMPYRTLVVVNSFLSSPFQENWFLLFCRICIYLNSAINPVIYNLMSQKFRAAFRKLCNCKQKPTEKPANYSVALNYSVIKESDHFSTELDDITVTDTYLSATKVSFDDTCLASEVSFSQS
Progesterone receptor (Homo sapiens), sequence (P06401 whole entry, looked up): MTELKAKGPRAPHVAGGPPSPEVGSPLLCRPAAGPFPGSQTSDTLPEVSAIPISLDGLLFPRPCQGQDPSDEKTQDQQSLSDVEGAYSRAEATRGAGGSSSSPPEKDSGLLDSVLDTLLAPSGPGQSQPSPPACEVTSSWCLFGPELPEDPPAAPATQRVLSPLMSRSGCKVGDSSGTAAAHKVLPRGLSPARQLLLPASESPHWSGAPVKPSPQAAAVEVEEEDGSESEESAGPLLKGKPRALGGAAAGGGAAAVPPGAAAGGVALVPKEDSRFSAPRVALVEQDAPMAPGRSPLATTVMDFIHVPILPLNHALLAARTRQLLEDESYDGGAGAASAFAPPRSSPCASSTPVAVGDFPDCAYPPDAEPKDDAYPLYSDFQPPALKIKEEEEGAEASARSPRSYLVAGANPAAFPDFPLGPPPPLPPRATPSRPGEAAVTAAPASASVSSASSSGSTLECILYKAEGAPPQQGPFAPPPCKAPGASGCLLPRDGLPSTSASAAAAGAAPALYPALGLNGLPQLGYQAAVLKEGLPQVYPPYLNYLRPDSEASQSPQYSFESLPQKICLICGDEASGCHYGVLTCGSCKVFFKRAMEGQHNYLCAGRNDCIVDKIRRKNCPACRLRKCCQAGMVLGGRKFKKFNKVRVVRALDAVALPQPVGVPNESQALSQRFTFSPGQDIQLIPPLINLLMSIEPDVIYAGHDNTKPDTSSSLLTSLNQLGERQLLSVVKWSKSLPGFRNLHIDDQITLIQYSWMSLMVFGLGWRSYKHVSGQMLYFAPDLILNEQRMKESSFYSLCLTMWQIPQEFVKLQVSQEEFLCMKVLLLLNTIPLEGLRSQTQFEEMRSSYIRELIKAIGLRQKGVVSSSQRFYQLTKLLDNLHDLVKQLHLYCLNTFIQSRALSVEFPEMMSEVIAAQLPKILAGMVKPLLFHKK
Thyrotropin receptor (Homo sapiens), sequence (P16473 whole entry, looked up): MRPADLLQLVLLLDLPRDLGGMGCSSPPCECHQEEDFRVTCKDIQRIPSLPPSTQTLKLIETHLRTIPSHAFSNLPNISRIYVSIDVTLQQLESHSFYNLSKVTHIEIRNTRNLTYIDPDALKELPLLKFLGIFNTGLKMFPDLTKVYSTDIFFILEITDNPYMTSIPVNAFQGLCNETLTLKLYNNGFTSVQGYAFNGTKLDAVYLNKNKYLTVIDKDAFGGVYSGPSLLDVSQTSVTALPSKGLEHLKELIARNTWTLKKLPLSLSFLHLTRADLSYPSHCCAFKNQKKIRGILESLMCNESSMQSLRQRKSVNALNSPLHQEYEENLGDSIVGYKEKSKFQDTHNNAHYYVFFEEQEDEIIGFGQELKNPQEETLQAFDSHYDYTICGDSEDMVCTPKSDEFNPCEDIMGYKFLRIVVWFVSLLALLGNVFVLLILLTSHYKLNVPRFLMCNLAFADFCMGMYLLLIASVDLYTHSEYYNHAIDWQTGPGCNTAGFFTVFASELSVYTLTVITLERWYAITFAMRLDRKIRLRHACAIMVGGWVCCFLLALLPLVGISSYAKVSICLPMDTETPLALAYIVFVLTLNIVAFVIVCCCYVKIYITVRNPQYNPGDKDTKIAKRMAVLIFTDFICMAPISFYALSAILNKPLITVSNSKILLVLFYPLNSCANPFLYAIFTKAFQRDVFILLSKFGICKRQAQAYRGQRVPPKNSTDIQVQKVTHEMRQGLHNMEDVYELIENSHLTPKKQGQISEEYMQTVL
Estrogen receptor (Homo sapiens), sequence (P03372 whole entry, looked up): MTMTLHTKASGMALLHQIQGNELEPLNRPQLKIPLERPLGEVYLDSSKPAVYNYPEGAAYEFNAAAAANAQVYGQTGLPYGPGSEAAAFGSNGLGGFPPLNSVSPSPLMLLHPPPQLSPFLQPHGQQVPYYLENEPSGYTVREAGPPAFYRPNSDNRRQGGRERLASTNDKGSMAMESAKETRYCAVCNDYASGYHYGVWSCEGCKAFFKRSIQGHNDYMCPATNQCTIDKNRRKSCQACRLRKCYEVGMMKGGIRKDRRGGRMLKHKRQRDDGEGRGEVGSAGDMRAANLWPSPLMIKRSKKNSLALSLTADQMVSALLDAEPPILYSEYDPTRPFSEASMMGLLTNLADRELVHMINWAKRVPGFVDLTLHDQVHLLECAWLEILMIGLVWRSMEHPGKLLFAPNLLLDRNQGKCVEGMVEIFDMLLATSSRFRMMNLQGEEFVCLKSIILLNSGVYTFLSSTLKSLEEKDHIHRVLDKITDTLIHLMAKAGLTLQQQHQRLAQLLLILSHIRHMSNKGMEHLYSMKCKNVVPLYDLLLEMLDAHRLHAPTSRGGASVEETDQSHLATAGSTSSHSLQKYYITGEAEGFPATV

COC(=O)c1ccc(NC(C)=O)cc1OC
inactive: Potency [1] | outcome [2] | outcome [3] | outcome [4] | Potency [5] | Potency [6] | outcome [7] | Potency [8] | outcome [9] | outcome [10] | outcome [11] | Potency [12] | outcome [13] | outcome [14] | Potency [15] | outcome [16] | outcome [17] | Potency [18]

Cc1ccc(N)nc1
inactive: Potency [1] | outcome [2] | outcome [3] | outcome [4] | Potency [5] | Potency [6] | outcome [7] | Potency [8] | outcome [19] | outcome [10] | outcome [13] | outcome [14] | Potency [15] | outcome [17] | Potency [18]

C[C@@H]1CCC[C@H](C)N1CCCC(O)(c1ccccc1)c1ccccn1 (some centres not stated)
inactive: Potency [1] | outcome [2] | outcome [3] | outcome [4] | Potency [5] | Potency [6] | Potency [8] | outcome [19] | outcome [9] | outcome [10] | outcome [11] | Potency [12] | outcome [13] | outcome [14] | Potency [15] | outcome [16] | outcome [17] | Potency [18]

CCCCN(CCCC)CCCCCCN(CCCC)CCCC
inactive: Potency [1] | outcome [2] | outcome [3] | outcome [4] | Potency [5] | Potency [6] | outcome [7] | Potency [8] | outcome [19] | outcome [10] | outcome [11] | outcome [13] | outcome [14] | Potency [15] | outcome [16] | outcome [17] | Potency [18]

Cc1cc(=O)oc2cc(O[C@@H]3SC[C@@H](O)[C@H](O)[C@H]3O)ccc12
inactive: Potency [1] | outcome [2] | outcome [3] | outcome [4] | Potency [5] | Potency [6] | outcome [7] | Potency [8] | outcome [19] | outcome [9] | outcome [10] | outcome [13] | outcome [14] | Potency [15] | outcome [16] | outcome [17] | Potency [18]

CCCCCCCCCCCCCCCC(=O)OC
inactive: activation [1] -2.08% [at 19 µM] | cAMP activity change [2] -2.44% [at 18.9 µM] | activity change, negative = inhibition [3] 1.93% [at 19 µM] | activity change, negative = cytotoxicity [4] -0.526% [at 19 µM] | activation [5] -3.12% [at 19 µM] | activity change, negative = inhibition [6] 0.526% [at 18.9 µM] | activity change, negative = cytotoxicity [7] 20% [at 18.9 µM] | viability change, negative = cytotoxic [19] 1.68% [at 15.8 µM] | activity change, negative = cytotoxicity [9] -0.944% [at 15.8 µM] | activation [10] 0.447% [at 15.8 µM] | activity, negative = inhibition [11] 0.477% [at 10.5 µM] | activation [12] 1.74% [at 11.8 µM] | activity change, negative = cytotoxicity [13] 0.375% [at 19 µM] | caspase activation [14] 1.29% [at 19 µM] | activity change, negative = cytotoxicity [15] 3.95% [at 19 µM] | caspase-3/7 activation [16] 1.1% [at 19 µM] | activity change, negative = cytotoxicity [17] -1.7% [at 19 µM] | activation [18] 4.26% [at 19 µM]

NNC(=O)OCc1ccccc1
inactive: Potency [1] | outcome [2] | outcome [3] | outcome [4] | Potency [5] | Potency [6] | outcome [7] | Potency [8] | outcome [19] | outcome [9] | outcome [10] | outcome [11] | Potency [12] | outcome [13] | outcome [14] | Potency [15] | outcome [16] | outcome [17]
active: Potency [18] 54.5 µM
